The text below walks through data of PubChem BioAssay (NCI).

Where “and” joins values, the source holds several entries; their conditions need not be identical. Identical values can stand only once. The panel holds about 83,000 compounds, 20% with a hit somewhere; the sample as a whole holds those more often.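 Compound tested at a single concentration for 48 hours in 96-well plates; a percent growth value below 10 was scored as active.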 Calls of active or inactive are those of the source.

The subject of this assay is MCF7 breast. Nature of the assay: NCI-60 one-dose screen, 48 h (100 = growth as untreated, 0 = no growth, -100 = all killed). Conditions: 10 µM unless noted.
As to `CC1CC(=O)N(N(C)C)C2(C#N)C(=O)N=C(N)C12C#N` (stereo not given), the growth was -67.7% [100 µM] (active) and -64.1% [100 µM] (active). Next, `Cc1cc(S(=O)(=O)O)c(NC(=O)c2oc3cc(O)ccc3c(=O)c2C)cc1Cl`: 100% [100 µM] (inactive) and 86.3% [100 µM] (inactive); `CCO/C=N\C1=C(C#N)SC2=N/C(=C\c3ccc(OC)cc3)C(=O)N21`: 59.2% [100 µM] (inactive) and 48.6% [100 µM] (inactive). On to `COc1ccc(/C=C2/NC(=S)N=C2Cl)cc1`, for which the growth was 82% [100 µM] (inactive) and 75% [100 µM] (inactive). Next, `Fc1ccc(Nc2nc(Cl)c3[nH]cnc3n2)cc1Cl`: 53.5% [100 µM] (inactive) and 7.87% [100 µM] (active); `COc1ccc2cc1Oc1ccc(cc1)CC1c3cc(OC)c(cc3CCN1C)Oc1c(OC)c(OC)cc3c1C(C2)N(C)CC3` (stereo not given): 24.7% [75 µM] (inactive) and -97.6% [75 µM] (active); `O=C1c2cccnc2-c2nccc3ccnc1c23`: -90.9% [100 µM] (active) and -100% [100 µM] (active). For `COC(=O)C(Cc1nc2ccccc2[nH]c1=O)C(=O)C(=O)Nc1cc(C(F)(F)F)ccc1Cl` (stereo not given) the value was -91.8% [100 µM] (active) and 0% [100 µM] (active); for `C=C(C)C(=O)OC1CC2(C)OC(=CC2=O)C(C)CC2OC(=O)C(=C)C12` (stereo not given), -77.3% [100 µM] (active).

`C[C@@H]1C[C@](O)([C@@H](C)Cl)C(=O)O[C@@H]2CCN3CC=C(COC(=O)[C@]1(C)O)[C@H]23`: the growth is 82.2% [100 µM] (inactive) and 71.5% [100 µM] (inactive). Next, `COC(=O)C(/C(=N/NC(N)=O)C(=O)Nc1ccc(C)cc1)c1nc2ccc([N+](=O)[O-])cc2[nH]c1=O` (stereo not given): 68.7% [100 µM] (inactive) and 41.2% [100 µM] (inactive); `C/C(O)=C/c1nc2sc(C)c(C)c2c(=O)s1`: 10.6% [100 µM] (inactive) and 6.54% [100 µM] (active). For `CCOc1cc2c(cc1O)/C(=N/NS(=O)(=O)c1ccc(C)cc1)C[C@@H]1[C@@H]2CC[C@]2(C)[C@@H](O)CC[C@@H]12` the value was -3.96% [100 µM] (active); for `COc1ccc(C)cc1NC(=S)C#N`, 77.9% [100 µM] (inactive) and 4.98% [100 µM] (active); for `N#CC(=S)Nc1ccc(F)cc1`, 13.1% [100 µM] (inactive) and -70.2% [100 µM] (active).

Regarding `COC(=O)/C(=N\NC(=S)NN)C(C(=O)OC)C(=O)C(=O)Nc1cccc(C(F)(F)F)c1` (stereo not given), the growth was 63.8% [100 µM] (inactive) and 8.67% [100 µM] (active). Next, `NC1N=C(c2ccc(Cl)cc2)C2=C(N1)c1ccccc1CC2` (stereo not given): 13.4% [100 µM] (inactive) and -96.2% [100 µM] (active); `C=CCNC1=C2C[C@@H](C)C[C@@H](OC)[C@@H](OC(=O)CCCN)[C@H](C)/C=C(\C)[C@@H](OC(N)=O)[C@H](OC)/C=C\C=C(/C)C(=O)NC(=CC1=O)C2=O`: -82% [100 µM] (active) and -94.9% [100 µM] (active). For `COc1cc2c3cc1Oc1c(OC)c(OC)cc4c1C(Cc1ccc(O)c(c1)-c1cc(ccc1OC)CC3N(C)CC2)N(C)CC4` (stereo not given) the value was 10.3% [100 µM] (inactive) and -92.9% [100 µM] (active); for `Clc1ccc(C2NN=C3c4ccccc4OCC32)cc1` (stereo not given), -15.5% [100 µM] (active) and -82.5% [100 µM] (active). Next, `O=C(Nc1cccc(NC(=O)C(=O)C2CCC3=C(Sc4ccccc4N3)C2=O)n1)C(=O)C1CCC2=C(Sc3ccccc3N2)C1=O` (stereo not given): 51.4% [100 µM] (inactive) and 4.4% [100 µM] (active); `O=C1NC(N/N=C\c2ccccc2)=N/C1=C/c1ccc(Cl)cc1`: -66.3% [100 µM] (active) and 14% [100 µM] (inactive). On to `Cc1cc2nn(C3CCCO3)nc2cc1C` (stereo not given), for which the growth was 79.7% [100 µM] (inactive) and 92.9% [100 µM] (inactive). Next, `CNc1nc2c(C)ccc3[nH]c(N(C)C)nc3c-2n1`: 8.99% [100 µM] (active) and 1.25% [100 µM] (active); `Cc1ccc(NC(=O)/C(=N\NC(N)=O)c2c(O)c3ccccc3[nH]c2=O)cc1`: 92.8% [100 µM] (inactive) and 85.4% [100 µM] (inactive).

On to `C=C1C(=O)OC2/C=C(\CO)CC/C=C(\CO)CC(OC(=O)C(C)C)C12` (stereo not given), for which the growth was -82.7% [100 µM] (active) and -70% [100 µM] (active). For `C/C=C1\NC(=O)[C@H]2CSSCCC=C[C@H](CC(=O)N[C@H](C(C)C)C(=O)N2)OC(=O)[C@H](C(C)C)NC1=O` the value was -73.3% [0.1 µM] (active) and -95.5% [0.1 µM] (active); for `COC(=O)C1CCC(=O)N1CN(C(C)=O)c1cccc(O)c1` (stereo not given), 90.1% [100 µM] (inactive) and 83.5% [100 µM] (inactive). With `O=C(O)c1n[nH]nc1Cl`, the growth is 94.1% [100 µM] (inactive) and 80.7% [100 µM] (inactive). Next, `CCC1OC2(C)CC(C#N)(C#N)C1(C#N)C(=N)O2` (stereo not given): 39.8% [100 µM] (inactive). For `CC(C)O/N=C/c1cc(NC(=S)OC(C)C)ccc1Cl` the value was -77.4% [100 µM] (active) and 3.65% [100 µM] (active). With `C=C(C)C1CC2(C)C(C)CC(OC(=O)/C(C)=C\C)CC2C(OC(=O)/C(C)=C\C)C1O` (stereo not given), the growth is -15.7% [100 µM] (active) and -14.3% [100 µM] (active). Next, `COc1ccc(/C=c2\[nH]c3nc(=O)c(N4CCOCC4)c(N)n3c2=O)cc1`: 56.5% [100 µM] (inactive) and 43.7% [100 µM] (inactive); `CCCCCCCCOC(=O)C12Oc3ccc(-c4ccc5c(c4O)C(O)=C4C(=O)CC(C)C(O)C4(C(=O)OCCCCCCCC)O5)c(O)c3C(O)=C1C(=O)CC(C)C2O` (stereo not given): -22.3% [100 µM] (active) and -100% [100 µM] (active). Next, `CC(=N\N=C\c1ccccn1)/C(C)=N/N=C/c1ccccn1`: 76.4% [100 µM] (inactive) and 78.5% [100 µM] (inactive); `CC(=O)c1ccc(NC(=O)/C(CC(=O)/C=C/c2ccccc2)=N/NC(N)=S)cc1`: 52.9% [100 µM] (inactive) and 4.14% [100 µM] (active). For `OCc1ccccc1OC1OC(CO)C(O)C(O)C1O` (stereo not given) the value was 120% [100 µM] (inactive) and 82.9% [100 µM] (inactive). `CC(C)(C)c1cc(C2COC(=O)COCCOCC(=O)OCCOCCO2)cc(C(C)(C)C)c1O` (stereo not given): the growth is 70.6% [100 µM] (inactive) and 74.1% [100 µM] (inactive). For `NC(=S)Nc1[nH]c(=S)nc2c1SC1=N/C(=C\c3ccco3)C(=O)N12` the value was 20.2% [100 µM] (inactive) and 4.03% [100 µM] (active). For the compound `CCOC(=O)C(=O)C(CCC(=O)c1ccc2ccccc2c1O)C(=O)OCC` (stereo not given), the growth is 69.9% [100 µM] (inactive) and 81.3% [100 µM] (inactive).
